Consider six compounds from PubChem BioAssay (NCATS).

Assay [1] deals with Glucocorticoid receptor (Homo sapiens) (UniProt P04150). The assay is described as follows: qHTS assay for small molecule agonists of glucocorticoid receptor signaling (AID 588532; active = well fitted curve in the direction sought with a large enough effect in the signal ratio, with a control signal flat; the % refers to the signal ratio;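 also: 100% = dexamethasone at 0.1 µM and 0% = DMSO only wells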). The conditions noted are these: HeLa MMTV-bla, beta-lactamase ratio, agonist, 18 h; stronger effect = higher value; percent of dexamethasone control, DMSO zero. In a few lines:
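Stimulation of a glucocorticoid response element-driven beta-lactamase gene was measured in HeLa cells. Responses were scaled between DMSO basal and 0.1 uM dexamethasone, then fitted for half-maximal stimulation.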

Assay [2] can be described thus: qHTS assay for environmental chemicals that activate the Aryl hydrocarbon Receptor (AhR) signaling pathway (AID 651777). Also: % of control where 0% means no effect; nearly all actives have a fitted effect of over 15% in size. The conditions noted are these: 1A2-DRE human hepatoma cells, luciferase, 24 h; activation: stronger effect = higher value. In a few lines:
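Following a 24 hr incubation with test chemicals at 37 C and 5% CO2, 1A2-DRE human hepatoma cells received One-Glo reagent; after 30 min at room temperature, luciferase output reflected CYP1A2 induction via AhR.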

Assay [3] is described as follows: qHTS assay for small molecule agonists of the antioxidant response element (ARE) signaling pathway measured by Nrf2-dependant transcriptional activity (AID 720636; active = well fitted curve in the direction sought with a large enough effect in the repeat runs; an effect the other way counts as inactive or inconclusive;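 also: HepG2 cells with an ARE-driven luciferase reporter; % of control where 0% means no effect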). The conditions noted are these: ARE-luc HepG2, Nrf2 luciferase reporter, 16 h; series mostly up to 92.4 µM. In a few lines:
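ONE-Glo luminescence, read 30 min after reagent addition at room temperature, reflected ARE reporter activity in HepG2 cells that had been incubated with compound for 16 hr at 37 C in 1% dialyzed FBS.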

Assay [4] in a line: qHTS assay for small molecule agonists of the antioxidant response element (ARE) signaling pathway measured by Nrf2-dependant transcriptional activity - cell viability counter screen (AID 720653; active = well fitted curve in the direction sought with a large enough effect in the repeat runs; an effect the other way counts as inactive or inconclusive; also: potency is read from the fitted curve at half-maximal effect; as to max response: % is scaled to controls: 0 for no effect and ±100 for the full control effect). Conditions: ARE-bla HepG2 viability, CellTiter-Glo ATP luminescence, 16 h; max response: stronger effect = lower value. In a few lines:
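ARE-bla HepG2 cells (2,000/well) rested 5 hrs at 37C/5% CO2, then exposed to compounds in DMSO for 16 hrs. Viability was read in the same wells as intracellular ATP by luminescence, 30 min at room temperature after reagent addition.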

Assay [5] in a line: qHTS assay for cell viability of HEK293 cells (AID 743288). Also: nearly all actives have a fitted effect of over 50% in size. Also: potency is read from the fitted curve at half-maximal effect. The conditions noted are these: ATP luminescence (CellTiter-Glo), 18 h; max response: stronger effect = lower value. In a few lines: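 ATP luminescence (CellTiter-Glo) reports metabolically competent cell number after parental HEK293 cells, 2,000/well, were treated with DMSO-dissolved compounds for 18 h at 37 C; reagent incubation 30 min, room temperature.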

The nature of assay [6]: qHTS assay for cell viability of the p53RE-bla HCT-116 cell line (AID 743292). Also: nearly all actives have a fitted effect of over 55% in size. Also: potency is read from the fitted curve at half-maximal effect. The conditions noted are these: p53RE-bla HCT-116 viability, ATP luminescence, 16 h; series mostly up to 95 µM. In a few lines: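 After plating at 4,000 cells per well and a 5 h rest at 37 C, HCT-116 cells carrying p53RE-bla received test chemicals in DMSO. Sixteen hours later at 37 C, CellTiter-Glo was added and luminescence recorded following 30 min at room temperature.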

Assay [7] in a line: qHTS assay for small molecule antagonists of peroxisome proliferator-activated receptor delta signaling (AID 588535; active = well fitted inhibition curve with a large enough effect in the signal ratio, with a control signal flat, not every such curve was filed as active; the % refers to the signal ratio;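 as to max response: cells co-treated with a PPAR-delta agonist as stimulator during compound exposure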). The conditions noted are these: HEK293T PPARd-UAS-bla, beta-lactamase FRET ratio, 18 h; 460 nm channel. In a few lines:
(§1)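 Inhibition of PPAR-delta response element-driven beta-lactamase expression is measured in HEK293T cells exposed to a compound titration series for 18 hrs at 37 C. Half-maximal inhibition comes from Hill equation fitting.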

Assay [8] deals with Peroxisome proliferator-activated receptor delta (Homo sapiens) (UniProt Q03181). The description is as above. Conditions: HEK293T PPARd-UAS-bla, beta-lactamase FRET ratio, 18 h; series mostly up to 76.7 µM. In a few lines:
as §1

The target in assay [9] is Peroxisome proliferator-activated receptor gamma (Homo sapiens) (UniProt P37231). Briefly: qHTS assay for small molecule agonists of peroxisome proliferator-activated receptor gamma signaling (AID 588536; active = well fitted curve in the direction sought with a large enough effect in the signal ratio, with a control signal flat, not every such curve was filed as active; the % refers to the signal ratio;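 also: 0% = DMSO basal wells and 100% = rosiglitazone at 2 µM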). The conditions noted are these: HEK293 PPARg-UAS-bla, beta-lactamase ratio, 16 h, percent of rosiglitazone response, DMSO as zero; series mostly up to 76.7 µM. In a few lines:
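This is an agonist-mode beta-lactamase reporter assay in HEK293 PPAR-gamma-UAS-bla cells with 1% charcoal/dextran FBS. Compound titrations ran 16 h at 37 C before CCF4 detection. EC50 and efficacy are Hill fits scaled to 2 uM rosiglitazone (100%) and DMSO basal.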

For assay [10], the target named is Vitamin D3 receptor (Homo sapiens) (UniProt P11473). Briefly: qHTS assay for small molecule antagonists of vitamin D receptor signaling (AID 588541; calls by dose curve;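 also: receptor activated by calcitriol during compound treatment; % is scaled to controls: 0 for no effect and ±100 for the full control effect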). The conditions noted are these: HEK293T VDR-UAS-bla, beta-lactamase ratio, antagonist mode; series mostly up to 76.7 µM. In a few lines: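 VDR-UAS-bla HEK293T cells (2000/well, 2% charcoal-stripped FBS) were treated with titrated compounds plus 1-alpha,25-dihydroxyvitamin D3 (50 nM or 3 nM final) for 16 h at 37 C. CCF4 beta-lactamase fluorescence was read; Hill fits gave IC50.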

Assay [11] shares this target. Briefly: qHTS assay for small molecule agonists of vitamin D receptor signaling (AID 588543; calls by dose curve;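 also: 0% = DMSO basal and 100% = reference agonist control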). The conditions noted are these: HEK293T VDR-UAS-bla, beta-lactamase ratio, 16 h; series mostly up to 76.8 µM. In a few lines: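 β-lactamase reporter, VDR-UAS-bla HEK293T, agonist mode. Cells plated 5 h at 37 °C, compound titration 16 h at 37 °C, CCF4 dye 2 h RT, ratio 460/530 nm. Hill fit → EC50, efficacy vs 50 nM 1α,25-(OH)2D3.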

A short description of assay [12]: qHTS assay for small molecule agonists of retinoid X receptor alpha signaling (AID 588544). Conditions: HEK293T RXRa-UAS-bla, beta-lactamase reporter, 18 h; 530 nm emission.
The nature of assay [13]: qHTS assay for small molecule antagonists of retinoid X receptor alpha signaling (AID 588546; active = well fitted inhibition curve with a large enough effect in the signal ratio, with a control signal flat, not every such curve was filed as active; the % refers to the signal ratio;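 also: cells stimulated with 9-cis-retinoic acid as agonist; % is scaled to controls: 0 for no effect and ±100 for the full control effect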). The conditions noted are these: HEK293T RXRa-UAS-bla, beta-lactamase ratio, antagonist mode; measured here: W530 green channel, cytotoxicity proxy. In a few lines: (§2)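 Beta-lactamase reporter inhibition, read as CCF4 fluorescence ratio (ex 405, em 460/530 nm) after 2 h at RT. HEK293T UAS-bla cells, 2500/well, were stimulated with 9-cis-RA at 500 or 100 nM final alongside test compound for 18 h at 37 C.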

The target in assay [14] is Retinoic acid receptor RXR-alpha (Homo sapiens) (UniProt P19793). Described as above. The conditions noted are these: HEK293T RXRa-UAS-bla, beta-lactamase ratio, antagonist mode. In a few lines:
as §2

The target of assay [15] is Peroxisome proliferator-activated receptor alpha (Homo sapiens) (UniProt Q07869). The assay is described as follows: qHTS assay for small molecule agonists of the peroxisome proliferator-activated receptor alpha (PPARalpha) signaling pathway (AID 651778). Also: % of control where 0% means no effect. Conditions: PathHunter PPARalpha complementation, chemiluminescence, 6 h; max response: stronger effect = higher value. In a few lines: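 Cells plated at 2,000/well and held overnight at 37 C, 5% CO2, then compound added by pin tool for 6 hr; after PathHunter detection reagent and 60 min at room temperature, chemiluminescence from enzyme complementation was read.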

Assay [16] concerns the target Nuclear receptor subfamily 1 group I member 2 (Rattus norvegicus) (UniProt Q9R1A7). The assay is described as follows: qHTS assay for small molecule activators of the rat pregnane X receptor (rPXR) signaling pathway (AID 651751; call rule not given here; also: 0% is about no effect). The conditions noted are these: rPXR reporter cells, luciferase (One-Glo), 24 h.
Assay [17] is described as follows: qHTS assay for small molecule activators of the p53 signaling pathway (AID 651743; active = well fitted activation curve with a large enough effect in the signal ratio, not every such curve was filed as active; the % refers to the signal ratio; also: % of control where 0% means no effect). The conditions noted are these: HCT-116 p53RE-bla, beta-lactamase FRET ratio, 16 h; activation: stronger effect = higher value. In a few lines: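 Agonist-mode quantitative HTS in HCT-116 cells carrying a p53-response-element beta-lactamase reporter; 16 h compound treatment at 37 C, then FRET substrate loading for 2 h at room temperature and fluorescence read.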

Assay [18] in a line: qHTS assay for small molecule activators of the human pregnane X receptor (PXR) signaling pathway (AID 720659; call rule not given here; also: 0% is about no effect). Conditions: DPX-2 HepG2 CYP3A4-luciferase, 24 h; series mostly up to 92.3 µM.
Assay [19] concerns the target Thyroid hormone receptor beta (Homo sapiens) (UniProt P10828). Briefly: qHTS assay for small molecule antagonists of thyroid hormone receptor beta signaling (AID 588547; active = well fitted inhibition curve with a large enough effect in the signal ratio, with a control signal flat, not every such curve was filed as active; the % refers to the signal ratio;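 also: cells stimulated with 0.4 nM T3 agonist during compound exposure; % is scaled to controls: 0 for no effect and ±100 for the full control effect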). The conditions noted are these: TR-UAS-bla HEK293, beta-lactamase ratio, antagonist mode, 18 h. In a few lines: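 TR-UAS-bla GripTite HEK293 cells in 2% charcoal/dextran FBS medium were preincubated 4 h at 37 C, given compound (0.59 nM to 92 uM) plus 0.4 nM T3 (final) for 18 h, then CCF4 for 2 h at RT; Hill fit gave IC50.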

Assay [20] shares this target. Briefly: qHTS assay for small molecule agonists of thyroid hormone receptor beta signaling (AID 588545; calls by dose curve;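 also: 0% = DMSO only and 100% = 10 nM T3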). Conditions: TR-UAS-bla GripTite HEK 293, beta-lactamase ratio, agonist mode, 18 h; series mostly up to 76.7 µM. In a few lines:
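TR-UAS-bla GripTite HEK 293 cells (2500/well, medium with 2% charcoal/dextran FBS) were treated in agonist mode for 18 h at 37 C, titrated. Beta-lactamase was read by CCF4 ratio after 2 h; normalized to 10 nM T3 (100%) and DMSO, Hill-fitted for EC50 and efficacy.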

Inconclusive results are not listed. Active and inactive are the calls of the source. Unless noted, calls follow the shape of the dose curve; as a rule, active = well fitted curve in the direction sought with a large enough effect; inconclusive = small, poorly fitted or top-dose-only effect, or another doubt; inactive = no such curve, though single readings can be large; an effect the other way counts as inactive or inconclusive.

Chain of Peroxisome proliferator-activated receptor alpha (Homo sapiens) (Q07869 whole entry, looked up): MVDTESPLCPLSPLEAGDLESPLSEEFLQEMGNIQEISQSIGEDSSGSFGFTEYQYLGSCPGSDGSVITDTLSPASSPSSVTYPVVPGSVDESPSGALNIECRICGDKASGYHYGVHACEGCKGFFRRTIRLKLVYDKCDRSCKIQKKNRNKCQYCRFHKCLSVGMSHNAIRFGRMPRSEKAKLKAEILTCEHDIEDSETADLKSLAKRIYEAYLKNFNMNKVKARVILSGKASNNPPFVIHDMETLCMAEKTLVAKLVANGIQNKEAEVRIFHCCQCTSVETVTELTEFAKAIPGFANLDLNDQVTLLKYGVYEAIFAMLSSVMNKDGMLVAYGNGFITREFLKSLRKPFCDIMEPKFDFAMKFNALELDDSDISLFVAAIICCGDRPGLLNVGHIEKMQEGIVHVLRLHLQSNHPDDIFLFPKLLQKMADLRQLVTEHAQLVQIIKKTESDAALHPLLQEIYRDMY
Chain of Nuclear receptor subfamily 1 group I member 2 (Rattus norvegicus) (Q9R1A7 whole entry, looked up): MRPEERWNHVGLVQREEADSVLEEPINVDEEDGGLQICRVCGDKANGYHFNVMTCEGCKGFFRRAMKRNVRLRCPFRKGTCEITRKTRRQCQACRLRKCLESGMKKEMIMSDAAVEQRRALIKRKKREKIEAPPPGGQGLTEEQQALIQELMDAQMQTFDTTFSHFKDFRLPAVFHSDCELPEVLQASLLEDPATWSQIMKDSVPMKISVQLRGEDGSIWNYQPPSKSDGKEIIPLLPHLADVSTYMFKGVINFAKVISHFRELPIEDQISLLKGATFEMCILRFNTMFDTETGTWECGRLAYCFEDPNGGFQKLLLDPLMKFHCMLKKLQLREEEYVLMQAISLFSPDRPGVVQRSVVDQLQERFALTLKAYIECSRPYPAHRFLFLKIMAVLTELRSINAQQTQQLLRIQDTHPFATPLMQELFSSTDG
Chain of Thyroid hormone receptor beta (Homo sapiens) (P10828 whole entry, looked up): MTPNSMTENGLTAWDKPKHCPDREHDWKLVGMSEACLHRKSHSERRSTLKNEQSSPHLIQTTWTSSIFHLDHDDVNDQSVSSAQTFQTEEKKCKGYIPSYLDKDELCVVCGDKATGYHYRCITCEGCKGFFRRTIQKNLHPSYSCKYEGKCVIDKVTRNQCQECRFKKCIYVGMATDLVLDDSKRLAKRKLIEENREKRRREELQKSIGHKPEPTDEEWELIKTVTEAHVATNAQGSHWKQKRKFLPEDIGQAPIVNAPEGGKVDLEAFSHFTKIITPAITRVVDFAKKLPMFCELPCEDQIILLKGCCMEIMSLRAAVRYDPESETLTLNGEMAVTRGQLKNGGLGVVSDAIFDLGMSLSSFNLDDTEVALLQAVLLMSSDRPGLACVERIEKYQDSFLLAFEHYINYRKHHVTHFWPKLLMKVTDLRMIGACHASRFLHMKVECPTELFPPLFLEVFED
Chain of Peroxisome proliferator-activated receptor gamma (Homo sapiens) (P37231 whole entry, looked up): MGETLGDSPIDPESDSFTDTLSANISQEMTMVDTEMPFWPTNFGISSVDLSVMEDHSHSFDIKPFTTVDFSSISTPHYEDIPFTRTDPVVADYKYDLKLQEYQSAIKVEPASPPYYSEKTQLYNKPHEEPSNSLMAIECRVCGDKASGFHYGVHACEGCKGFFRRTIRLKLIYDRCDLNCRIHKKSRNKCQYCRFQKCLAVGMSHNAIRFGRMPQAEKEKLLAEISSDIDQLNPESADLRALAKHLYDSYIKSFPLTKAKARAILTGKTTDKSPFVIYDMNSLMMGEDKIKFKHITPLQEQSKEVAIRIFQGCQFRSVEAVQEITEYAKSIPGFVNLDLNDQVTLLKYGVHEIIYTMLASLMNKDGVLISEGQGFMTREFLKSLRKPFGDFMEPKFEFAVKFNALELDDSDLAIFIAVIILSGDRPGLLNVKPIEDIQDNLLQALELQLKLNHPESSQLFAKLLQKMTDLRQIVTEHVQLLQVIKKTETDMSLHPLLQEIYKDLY
Chain of Peroxisome proliferator-activated receptor delta (Homo sapiens) (Q03181 whole entry, looked up): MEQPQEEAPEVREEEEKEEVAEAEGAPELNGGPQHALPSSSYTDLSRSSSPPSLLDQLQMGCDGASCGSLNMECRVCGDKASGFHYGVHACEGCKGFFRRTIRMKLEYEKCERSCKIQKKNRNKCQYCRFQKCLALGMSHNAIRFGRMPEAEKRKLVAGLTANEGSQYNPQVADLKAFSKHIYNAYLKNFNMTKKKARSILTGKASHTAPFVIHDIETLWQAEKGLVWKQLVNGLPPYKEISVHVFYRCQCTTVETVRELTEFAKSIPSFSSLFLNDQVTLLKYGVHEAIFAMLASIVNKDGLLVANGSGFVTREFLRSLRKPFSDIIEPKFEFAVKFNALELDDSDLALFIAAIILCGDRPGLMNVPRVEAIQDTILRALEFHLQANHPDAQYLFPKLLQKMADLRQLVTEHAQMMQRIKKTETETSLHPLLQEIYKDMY
Chain of Vitamin D3 receptor (Homo sapiens) (P11473 whole entry, looked up): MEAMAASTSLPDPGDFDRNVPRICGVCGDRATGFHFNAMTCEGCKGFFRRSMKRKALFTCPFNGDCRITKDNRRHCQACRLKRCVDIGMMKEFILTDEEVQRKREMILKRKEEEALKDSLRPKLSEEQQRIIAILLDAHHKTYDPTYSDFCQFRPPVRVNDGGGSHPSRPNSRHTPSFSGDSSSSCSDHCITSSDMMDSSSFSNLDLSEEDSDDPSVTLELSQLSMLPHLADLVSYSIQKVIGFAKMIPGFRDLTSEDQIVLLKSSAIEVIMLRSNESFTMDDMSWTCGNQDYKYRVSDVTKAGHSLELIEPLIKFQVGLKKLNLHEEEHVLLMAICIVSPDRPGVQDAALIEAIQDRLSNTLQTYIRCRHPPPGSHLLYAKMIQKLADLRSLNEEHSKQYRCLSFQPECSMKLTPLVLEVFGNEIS
Chain of Retinoic acid receptor RXR-alpha (Homo sapiens) (P19793 whole entry, looked up): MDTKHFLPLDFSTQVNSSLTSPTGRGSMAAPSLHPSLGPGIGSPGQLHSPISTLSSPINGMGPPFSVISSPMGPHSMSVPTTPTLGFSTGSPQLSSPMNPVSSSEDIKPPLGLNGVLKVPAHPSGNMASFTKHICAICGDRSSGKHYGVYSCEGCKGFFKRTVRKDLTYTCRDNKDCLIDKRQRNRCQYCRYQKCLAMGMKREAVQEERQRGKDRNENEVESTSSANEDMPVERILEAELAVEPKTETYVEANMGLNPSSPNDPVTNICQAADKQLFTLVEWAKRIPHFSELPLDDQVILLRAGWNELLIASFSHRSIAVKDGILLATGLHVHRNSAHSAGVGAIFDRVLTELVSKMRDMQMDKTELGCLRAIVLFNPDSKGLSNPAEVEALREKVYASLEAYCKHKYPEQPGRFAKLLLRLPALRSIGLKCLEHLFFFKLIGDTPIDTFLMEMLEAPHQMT
Chain of Glucocorticoid receptor (Homo sapiens) (P04150 whole entry, looked up): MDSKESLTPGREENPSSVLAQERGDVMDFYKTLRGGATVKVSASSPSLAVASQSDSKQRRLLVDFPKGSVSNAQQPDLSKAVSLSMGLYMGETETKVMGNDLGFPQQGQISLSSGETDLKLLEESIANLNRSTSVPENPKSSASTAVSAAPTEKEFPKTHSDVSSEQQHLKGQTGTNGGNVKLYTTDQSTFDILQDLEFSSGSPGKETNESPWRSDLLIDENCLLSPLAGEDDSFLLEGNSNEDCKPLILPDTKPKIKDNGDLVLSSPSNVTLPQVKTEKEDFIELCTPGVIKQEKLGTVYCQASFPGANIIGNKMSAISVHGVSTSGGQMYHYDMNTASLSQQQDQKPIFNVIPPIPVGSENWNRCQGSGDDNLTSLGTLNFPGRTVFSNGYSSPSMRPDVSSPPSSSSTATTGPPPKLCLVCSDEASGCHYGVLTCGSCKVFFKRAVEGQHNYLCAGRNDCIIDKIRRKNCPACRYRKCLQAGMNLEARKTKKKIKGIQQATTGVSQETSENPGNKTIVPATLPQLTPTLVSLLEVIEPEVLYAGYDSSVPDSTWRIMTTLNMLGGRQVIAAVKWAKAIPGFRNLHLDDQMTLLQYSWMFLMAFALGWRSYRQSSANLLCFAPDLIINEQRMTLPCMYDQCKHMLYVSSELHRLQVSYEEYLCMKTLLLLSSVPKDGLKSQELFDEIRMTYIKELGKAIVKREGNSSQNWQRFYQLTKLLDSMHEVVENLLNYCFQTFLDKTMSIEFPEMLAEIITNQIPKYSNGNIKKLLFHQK

For `Cc1cc(Cc2cc(C)cc(C(C)(C)C)c2O)c(O)c(C(C)(C)C)c1`, the activation was 20.3% (inactive) in assay [1] and -12.4% (inactive) in assay [2]. Besides, the Potency result in [3] is “inactive”. Moreover, the Potency is 39.8 µM (active) in [4], 50.1 µM (active) in [5] and 44.7 µM (active) in assay [6].

As for `COc1cc(Cl)c(OC)cc1N`, the activation in assay [1] is -0.0557% (inactive). Besides, the max response was -0.344% in assay [7]; -3.24% in assay [12]; 1.78% in assay [13]; -0.61% (inactive) in [14]; -0.316% (inactive) in assay [15]; 1.98% (inactive) in [4]. The values for the max response in [5] and in assay [16] were -8.15% (inactive) and 6.4% (inactive), respectively. Moreover, the Potency entry in [8], in assay [10], in assay [3] and in [6] was “inactive” in each case. Further, the result in [9] and in [11] was inactive.

On to `C=C(C)C(=O)OCCC[Si](Cl)(Cl)Cl`, for which the max response was 8.96% in assay [7]; -12.2% in assay [12]; -12.6% in assay [13]; 9.64% (inactive) in [14]; 0.0328% (inactive) in [15]; -17.2% (inactive) in [4]. Besides, the max response in assay [5] was -10.2% (inactive); in assay [16], 1.99% (inactive). In addition, the Potency result in assay [8], in assay [10], in assay [3] and in assay [6] was “inactive” each time. In addition, the result in assay [9] and in assay [18] was inactive. Also, the activation in assay [17] is -1.03% (inactive); in assay [2] it was -0.113% (inactive).

`CN(C)c1ccc(C(c2ccccc2)c2ccc(N(C)C)cc2)cc1`: in [19], the activity change % (negative = inhibition) is 13.2% (inactive). In addition, the activation was -0.413% (inactive) in assay [17] and 1.41% (inactive) in [2]. In addition, the max response in assay [15] is -1.55% (inactive); in assay [4] it was -16.8% (inactive); in assay [5], -22.1% (inactive); in [16], 5.9% (inactive). For the same compound, the Potency entry in assay [3] and in [6] was “inactive” throughout.

For `CC1(C)C(=O)N(Br)C(=O)N1Cl`, the result in assay [9] and in [11] was inactive. Further, the Potency result in [10], in assay [20], in assay [3] and in assay [6] was “inactive” in each case. Moreover, the max response in assay [12] is -10%; in assay [13], -9.45%; in [15], -1.51% (inactive); in assay [4], -11.1% (inactive); in assay [5], -4.13% (inactive); in assay [16], 1.46% (inactive). The activity change % (negative = inhibition) in assay [19] was -12% (inactive). Besides, the activation in [17] is 2.83% (inactive); in [2] it was 1.28% (inactive).

With `O=c1oc(=O)c2cc3c(=O)oc(=O)c3cc12`, the max response in assay [7] was 11%; in assay [12], -7.31%; in [13] it was 2.24%; in [15], -1.48% (inactive); in assay [4], -10.8% (inactive); in [5], -11.4% (inactive). Also, the max response in assay [16] is -1.16% (inactive). Besides, the Potency entry in assay [8], in assay [20], in [3] and in assay [6] was “inactive” throughout. Besides, the result in assay [9] and in assay [18] was inactive. Further, the activity change % (negative = inhibition) in [19] is -2.54% (inactive). Further, the activation in assay [2] was 0.0535% (inactive).
